Where a name gives a salt, the structure may show the parent alone.
What was measured:
Test in all cases: cell viability of combination (% of vehicle); higher = less cytotoxic
Conditions in all cases: 1 µM; 72 h; partner dose: 10 nM
HCI01 = tested on: HCI01 (cells of a triple-negative basal-like breast cancer xenograft)
Procedure: (§1)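 PDX cells were treated for 72 h with each drug at 1 µM plus carfilzomib (10 nM; 100 nM for WHIM2). Luciferase viability is expressed as percent of vehicle.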

UCD52 = tested on: UCD52 (cells of a triple-negative basal-like breast cancer xenograft)
Procedure: as §1

WHIM30 = tested on: WHIM30 (cells of a triple-negative basal-like breast cancer xenograft)
Procedure: as §1

| SMILES | cell viability of combination (HCI01) | cell viability of combination (UCD52) | cell viability of combination (WHIM30) |
| --- | --- | --- | --- |
| COc1cccc2c1C(=O)c1c(O)c3c(c(O)c1C2=O)CC(O)(C(=O)CO)CC3OC1CC(N)C(O)C(C)O1.Cl (stereo not given) [Doxorubicin (Adriamycin) HCl] + CC(C)C[C@H](NC(=O)[C@H](CCc1ccccc1)NC(=O)CN1CCOCC1)C(=O)N[C@@H](Cc1ccccc1)C(=O)N[C@@H](CC(C)C)C(=O)[C@@]1(C)CO1 [Carfilzomib] | 60.9 | 30.2 | 7.61 |
| CCCCCCCCCCCC1=C(O)C(=O)C=C(O)C1=O [Embelin] + CC(C)C[C@H](NC(=O)[C@H](CCc1ccccc1)NC(=O)CN1CCOCC1)C(=O)N[C@@H](Cc1ccccc1)C(=O)N[C@@H](CC(C)C)C(=O)[C@@]1(C)CO1 [Carfilzomib] | 71.1 | 55.5 | 17.7 |
| COC1=C(OC)C(=O)C(CCCCCCCCCCO)=C(C)C1=O [Idebenone] + CC(C)C[C@H](NC(=O)[C@H](CCc1ccccc1)NC(=O)CN1CCOCC1)C(=O)N[C@@H](Cc1ccccc1)C(=O)N[C@@H](CC(C)C)C(=O)[C@@]1(C)CO1 [Carfilzomib] | 82.8 | 62 | – |
| O=C(NN=Cc1ccc([N+](=O)[O-])o1)c1ccc(O)cc1 [Nifuroxazide] + CC(C)C[C@H](NC(=O)[C@H](CCc1ccccc1)NC(=O)CN1CCOCC1)C(=O)N[C@@H](Cc1ccccc1)C(=O)N[C@@H](CC(C)C)C(=O)[C@@]1(C)CO1 [Carfilzomib] | 72.2 | 57.6 | 12.5 |
| CS(=O)(=O)CCNCc1ccc(-c2ccc3ncnc(Nc4ccc(OCc5cccc(F)c5)c(Cl)c4)c3c2)o1.Cc1ccc(S(=O)(=O)O)cc1.Cc1ccc(S(=O)(=O)O)cc1 [Lapatinib Ditosylate] + CC(C)C[C@H](NC(=O)[C@H](CCc1ccccc1)NC(=O)CN1CCOCC1)C(=O)N[C@@H](Cc1ccccc1)C(=O)N[C@@H](CC(C)C)C(=O)[C@@]1(C)CO1 [Carfilzomib] | 69.5 | 47.7 | – |
| [O-]n1ccccc1=S.[O-]n1ccccc1=S.[Zn+2] [Zinc Pyrithione] + CC(C)C[C@H](NC(=O)[C@H](CCc1ccccc1)NC(=O)CN1CCOCC1)C(=O)N[C@@H](Cc1ccccc1)C(=O)N[C@@H](CC(C)C)C(=O)[C@@]1(C)CO1 [Carfilzomib] | 68.3 | 42.8 | 13.4 |
| CN(C)c1ccc(C(=C2C=CC(=[N+](C)C)C=C2)c2ccc(N(C)C)cc2)cc1.[Cl-] [Crystal Violet] + CC(C)C[C@H](NC(=O)[C@H](CCc1ccccc1)NC(=O)CN1CCOCC1)C(=O)N[C@@H](Cc1ccccc1)C(=O)N[C@@H](CC(C)C)C(=O)[C@@]1(C)CO1 [Carfilzomib] | 68 | 32.3 | 6 |
| CN1CCC(COc2cnc(-c3cccc(Cn4nc(-c5cccc(C#N)c5)ccc4=O)c3)nc2)CC1 + CC(C)C[C@H](NC(=O)[C@H](CCc1ccccc1)NC(=O)CN1CCOCC1)C(=O)N[C@@H](Cc1ccccc1)C(=O)N[C@@H](CC(C)C)C(=O)[C@@]1(C)CO1 [Carfilzomib] | 80.4 | 57 | 26.9 |
| CN(C)CC=CC(=O)Nc1cc2c(Nc3ccc(F)c(Cl)c3)ncnc2cc1OC1CCOC1.O=C(O)C=CC(=O)O.O=C(O)C=CC(=O)O (stereo not given) [Afatinib dimaleate] + CC(C)C[C@H](NC(=O)[C@H](CCc1ccccc1)NC(=O)CN1CCOCC1)C(=O)N[C@@H](Cc1ccccc1)C(=O)N[C@@H](CC(C)C)C(=O)[C@@]1(C)CO1 [Carfilzomib] | 86.1 | 26.6 | – |
| COc1cccc2c1C(=O)c1c(O)c3c(c(O)c1C2=O)C[C@@](O)(C(C)=O)C[C@@H]3O[C@H]1C[C@H](N)[C@H](O)[C@H](C)O1.Cl [Daunorubicin HCl] + CC(C)C[C@H](NC(=O)[C@H](CCc1ccccc1)NC(=O)CN1CCOCC1)C(=O)N[C@@H](Cc1ccccc1)C(=O)N[C@@H](CC(C)C)C(=O)[C@@]1(C)CO1 [Carfilzomib] | 79.9 | 17.1 | – |
| CO[C@@]12[C@H](COC(N)=O)C3=C(C(=O)C(C)=C(N)C3=O)N1C[C@@H]1N[C@@H]12 [Mitomycin C] + CC(C)C[C@H](NC(=O)[C@H](CCc1ccccc1)NC(=O)CN1CCOCC1)C(=O)N[C@@H](Cc1ccccc1)C(=O)N[C@@H](CC(C)C)C(=O)[C@@]1(C)CO1 [Carfilzomib] | 51.1 | 64 | 23.5 |
| COC(=O)C1=C(C)NC(C)=C(C(=O)OCCN(C)Cc2ccccc2)C1c1cccc([N+](=O)[O-])c1.Cl (stereo not given) [Nicardipine HCl] + CC(C)C[C@H](NC(=O)[C@H](CCc1ccccc1)NC(=O)CN1CCOCC1)C(=O)N[C@@H](Cc1ccccc1)C(=O)N[C@@H](CC(C)C)C(=O)[C@@]1(C)CO1 [Carfilzomib] | 115 | 52 | – |
| CC(C)C(=O)OCC(=O)[C@@]12O[C@H](C3CCCCC3)O[C@@H]1C[C@H]1[C@@H]3CCC4=CC(=O)C=C[C@]4(C)[C@H]3[C@@H](O)C[C@@]12C [Ciclesonide] + CC(C)C[C@H](NC(=O)[C@H](CCc1ccccc1)NC(=O)CN1CCOCC1)C(=O)N[C@@H](Cc1ccccc1)C(=O)N[C@@H](CC(C)C)C(=O)[C@@]1(C)CO1 [Carfilzomib] | 108 | 88.6 | 31.2 |
| CC(C)COc1ccc(CNC(=O)N(Cc2ccc(F)cc2)C2CCN(C)CC2)cc1 [Pimavanserin] + CC(C)C[C@H](NC(=O)[C@H](CCc1ccccc1)NC(=O)CN1CCOCC1)C(=O)N[C@@H](Cc1ccccc1)C(=O)N[C@@H](CC(C)C)C(=O)[C@@]1(C)CO1 [Carfilzomib] | 76.1 | 62.4 | – |
| Cl.O.O=C1Cc2cc(CCN3CCN(c4nsc5ccccc45)CC3)c(Cl)cc2N1 [Ziprasidone hydrochloride monohydrate] + CC(C)C[C@H](NC(=O)[C@H](CCc1ccccc1)NC(=O)CN1CCOCC1)C(=O)N[C@@H](Cc1ccccc1)C(=O)N[C@@H](CC(C)C)C(=O)[C@@]1(C)CO1 [Carfilzomib] | 79.6 | 64.2 | – |
| CCOc1cc2ncc(C#N)c(Nc3ccc(OCc4ccccn4)c(Cl)c3)c2cc1NC(=O)C=CCN(C)C [Neratinib (HKI-272)] + CC(C)C[C@H](NC(=O)[C@H](CCc1ccccc1)NC(=O)CN1CCOCC1)C(=O)N[C@@H](Cc1ccccc1)C(=O)N[C@@H](CC(C)C)C(=O)[C@@]1(C)CO1 [Carfilzomib] | 87.8 | 48.7 | 17.5 |
| O=C(C=Cn1cnc(-c2cc(C(F)(F)F)cc(C(F)(F)F)c2)n1)NNc1cnccn1 + CC(C)C[C@H](NC(=O)[C@H](CCc1ccccc1)NC(=O)CN1CCOCC1)C(=O)N[C@@H](Cc1ccccc1)C(=O)N[C@@H](CC(C)C)C(=O)[C@@]1(C)CO1 [Carfilzomib] | 57.3 | 40.1 | 5.58 |
| C1=C\COCc2cc(ccc2OCCN2CCCC2)Nc2nccc(n2)-c2cccc(c2)COC/1 [Pacritinib] + CC(C)C[C@H](NC(=O)[C@H](CCc1ccccc1)NC(=O)CN1CCOCC1)C(=O)N[C@@H](Cc1ccccc1)C(=O)N[C@@H](CC(C)C)C(=O)[C@@]1(C)CO1 [Carfilzomib] | 58.2 | 57.9 | – |
| COc1nc2ccc(Br)cc2cc1[C@@H](c1ccccc1)[C@@](O)(CCN(C)C)c1cccc2ccccc12 [Bedaquiline fumarate] + CC(C)C[C@H](NC(=O)[C@H](CCc1ccccc1)NC(=O)CN1CCOCC1)C(=O)N[C@@H](Cc1ccccc1)C(=O)N[C@@H](CC(C)C)C(=O)[C@@]1(C)CO1 [Carfilzomib] | 77.1 | 68.8 | – |
| CNCCCC12CCC(c3ccccc31)c1ccccc12.Cl [Maprotiline HCl] + CC(C)C[C@H](NC(=O)[C@H](CCc1ccccc1)NC(=O)CN1CCOCC1)C(=O)N[C@@H](Cc1ccccc1)C(=O)N[C@@H](CC(C)C)C(=O)[C@@]1(C)CO1 [Carfilzomib] | 76.5 | 55.5 | – |
